Test results taken from PubChem BioAssay (NCI).
This is part of a sample that, as a whole, favours compounds with a hit. Of some 83,000 tested, about 20% had one in any assay.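 Results are percent growth after 48 hours of single-concentration exposure. 100 means growth as in untreated cells, lower positive values show inhibition; negative values down to -100 show cell death.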 Values without a mark were called inactive. Activity calls are given as the source filed them. Rule for the calls: active = growth percent below 10; inactive = the rest.

What was measured:
Experiment in all cases: NCI-60 one-dose screen, 48 h (100 = growth as untreated, 0 = no growth, -100 = all killed)
Settings in all cases: 10 µM unless noted
[1] = system: SK-MEL-2 melanoma
[2] = system: EKVX NSCLC
[3] = system: SN12C renal
[4] = system: UO-31 renal
[5] = system: TK-10 renal
[6] = system: ACHN renal
[7] = system: CAKI-1 renal
[8] = system: A498 renal
[9] = system: CCRF-CEM leukemia
[10] = system: MOLT-4 leukemia

| SMILES | growth [1] | growth [2] | growth [3] | growth [4] | growth [5] | growth [6] | growth [7] | growth [8] | growth [9] | growth [10] |
| --- | --- | --- | --- | --- | --- | --- | --- | --- | --- | --- |
| COc1cc2cc(NCc3cccc(Cl)c3)nc(C)c2cc1OC | 38.6% | 60% | 44.6% | 36% | 45.9% | 43.5% | 52% | 7.63% (active) | 27.5% | 30.4% |
| CSc1nc2ccccc2cc1/C=C1/C=C(c2ccccc2)NC1=O | 81% | 84.9% | 94.1% | 91.9% | 123% | 102% | 77.9% | 69.9% | 68.8% | 36.3% |
| COc1ccc(Cc2cnc(NC(=O)c3cc(C)oc3C)s2)cc1 | 47.7% | 36.8% | 42.7% | 39.6% | 58% | 40.3% | 25.3% | 16.5% | 29.3% | 19.2% |
| COc1ccc(-c2nn(-c3cccc(Cl)c3)cc2-c2cc(-c3ccc(Br)cc3)nc(N)n2)cc1 | 99.7% | 92.3% | 92.7% | 76% | 104% | 103% | 77.3% | 81.6% | 92.7% | 88.3% |
| COc1ccc(-c2cc(-c3cc(OC)c(OC)c(OC)c3)c(C#N)c(=O)n2CCCCC(=O)NO)cc1 | 87.2% | 65.5% | 66.5% | 37.8% | 68.1% | 56.1% | 46.3% | 76.7% | 26.7% | 27.2% |
| CC(C)(C)[Si](C)(C)OC1[C@@H](CNC(=O)NC(=O)NC(N)=O)O[C@@H](n2cnc3c(NC(=O)Nc4ccccc4)ncnc32)[C@H]1O[Si](C)(C)C(C)(C)C (stereo not given in full) | 94.8% | 90.5% | 74.6% | 95.2% | 88.9% | 77.3% | 101% | 101% | 71.4% | 54.3% |
| CCOC(=O)Cc1cnc(N/N=C(\C)c2cc3ccccc3o2)s1 | 113% | 85.1% | 99.1% | 64.7% | 144% | 90.7% | 81.6% | 113% | 92.5% | 55.5% |
| CC/C=C\C[C@H](O)C/C=C1/C(=O)C=C[C@@H]1C/C=C\CCCC(=O)N(C)C | 29% | 22.9% | -9.16% (active) | -81.3% (active) | -6.21% (active) | -85% (active) | -9.48% (active) | 50.2% | 0.876% (active) | 6.69% (active) |
| CCOC(=O)C1=C(c2ccccc2)N=C2SC=C(c3ccc(Cl)cc3)N2C1c1ccc(Cl)cc1 (stereo not given) | 98.2% | 69.9% | 85.5% | 74.7% | 108% | 91.3% | 60.7% | 7.54% (active) | 79.3% | 31.5% |
| C=C(C)[C@@H]1CCC[C@]2(COS(=O)(=O)c3ccc(C)cc3)CC[C@]3(C)[C@@H](CC[C@@H]4[C@@]5(C)CCCNC(C)(C)[C@@H]5CC[C@]43C)[C@@H]12 | 83.1% | 9.77% (active) | -94.4% (active) | 61% | 43.2% | 44.6% | -68.3% (active) | 81.3% | 1.15% (active) | -11.1% (active) |
| Cc1cn(-c2cc(NC(=O)c3cccc(C#Cc4cccc5[nH]nc(N)c45)c3)cc(C(F)(F)F)c2)cn1 | 22.5% | 56.7% | 29.9% | 9.11% (active) | 78.8% | 21.5% | 75.7% | 35.1% | 15% | 20.7% |
| COc1ccc(Nc2nnc(-c3ccc(OC)c(OC)c3)o2)cc1 | 90.5% | 89.8% | 97.8% | 55.3% | 114% | 82.8% | 89% | 94.8% | 86.8% | 91.3% |
| CCOC(=O)C1=C(N)Oc2c(sc3c(F)cccc23)C1c1ccc(O)cc1 (stereo not given) | 14.3% | 42.4% | 56% | 30.1% | 74% | 42.3% | 57.6% | 43.2% | 20.3% | 9.73% (active) |
| CSc1nc2ncc([N+](=O)[O-])c(=O)n2[nH]1 | 107% | 100% | 108% | 87.5% | 97.8% | 103% | 92.8% | 88.3% | 99.6% | 129% |
| COc1cc(OCc2cccc(Br)c2C)cc(OC)c1C=O | 88% | 80.8% | 77.5% | 71.8% | 45.4% | 90.7% | 24.2% | -88.7% (active) | 77% | 80.2% |
| O=C(Nc1ccc(Oc2cccc(F)c2)c(Cl)c1)c1cccnc1 | 36.5% | 49.6% | 36.4% | 39.7% | 59.9% | 35.2% | 32.5% | 4.16% (active) | 24% | 40.2% |
| CC(O)(c1ccccc1)C(c1ccccc1)C1CCCCN1 (stereo not given) | 117% | 104% | 93.1% | 93.5% | 102% | 107% | 102% | 106% | 101% | 99.7% |
| O=C(NCc1ccc(Cl)cc1Cl)C1CCC(=O)N1c1cccs1 (stereo not given) | 91.2% | 91.3% | 97.9% | 83.1% | 98.8% | 95% | 81.6% | 85.2% | 110% | 98.1% |
| COC(=O)[C@]12CCC(C)(C)C[C@H]1[C@H]1/C(=N/OCCc3nn[nH]n3)C[C@@H]3[C@@]4(C)CC[C@H](OC(C)=O)C(C)(C)[C@@H]4CC[C@@]3(C)[C@]1(C)CC2 | 58.8% | 35.6% | 39% | 15.5% | 55.6% | 32.8% | 39.8% | -19% (active) | 33.5% | 27.6% |
| COc1cc2c(cc1OC)C(C)N(S(N)(=O)=O)CC2 (stereo not given) | 106% | 107% | 88.7% | 81.9% | 103% | 102% | 101% | 102% | 80% | 91.8% |
| CCC(C(=O)[C@@H](C)[C@@H](O)[C@H](C)[C@@H]1O[C@@H]([C@@H](CC)C(=O)ONC(=O)c2ccccc2)CC[C@@H]1C)[C@H]1O[C@]2(C=CC(=O)[C@]3(CC[C@@](C)([C@H]4CC[C@](O)(CC)[C@H](C)O4)O3)O2)[C@H](C)C[C@@H]1C (stereo not given in full) | -4.05% (active) | 33.5% | -48.6% (active) | -95.1% (active) | 52.8% | -47.3% (active) | 16.5% | 16.8% | -11.2% (active) | -2.14% (active) |
| CCCCn1c(=O)[nH]c(N)c([C@@H]2c3c([nH]c(=O)n(CCCC)c3=O)Oc3ccc4ccccc4c32)c1=O | 89.2% | 84.5% | 81% | 3.72% (active) | 73.7% | 2.15% (active) | 51.5% | 101% | -15.9% (active) | -8.45% (active) |
| CCCCNC(=O)Oc1ccc(/C(=C(/C)Cc2ccc(OC)cc2)c2ccc(OCCN(CC)CC)cc2)cc1 | 102% | 83.9% | 83.8% | 58.4% | 79.7% | 91.1% | 89.9% | 102% | 49.3% | 48.3% |
| NC(=O)c1c(NC(=O)c2ccc3ccccc3c2)sc2c1CCC(=O)C2 | 103% | 86.2% | 50.5% | 27.3% | 95.7% | 34.2% | 16.3% | 95.2% | 15% | 36.6% |
| CCOc1ccccc1Cn1ccnc1CCc1c(Cl)c(O)cc(O)c1C(=O)OC | 87.5% | 101% | 96.9% | 78.9% | 90.4% | 98.3% | 98.6% | 114% | 93.6% | 91.9% |
| O=C(Nc1ccc(Oc2cccc(Cl)c2)c(Cl)c1)c1cnccn1 | 43.6% | 53.2% | 44.4% | 37.3% | 56.4% | 40% | 21.6% | 50.2% | 16.6% | 26.2% |
